Experimental data from PubChem BioAssay (Tox21).
Results filed as inconclusive are left out. Active and inactive are the calls of the source. Unless noted, the call rests on the fitted dose curve.

Assays:
[1] = Nuclear factor erythroid 2-related factor 2/antioxidant responsive element (Nrf2/ARE) small molecule agonists: qHTS cell viability counter screen in human keratinocytes (AID 1919968; active means well fitted curve in the direction sought with a large enough effect in the repeat runs; an effect the other way counts as inactive or inconclusive; further: nearly all actives have a fitted effect of over 55% in size)
Procedure, shortened: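 KeratinoSens HaCaT cells, 1,500/well, preincubated 5 h, then exposed to compounds in DMSO for 23 h at 37 C/5% CO2. Viability read as CellTiter-Fluor fluorescence after 1 h, in the same wells as the ARE-luciferase read.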

[2] = Nuclear factor erythroid 2-related factor 2/antioxidant responsive element (Nrf2/ARE) small molecule agonists: luciferase reporter gene qHTS assay in human keratinocytes (AID 1919969); further: nearly all actives have a fitted effect of over 35% in size; further: potency means the concentration at half of the fitted maximal effect
[3] = target: Gonadotropin-releasing hormone receptor (Homo sapiens) (UniProt P30968); experiment: Human gonadotropin-releasing hormone receptor (GnRHR) small molecule agonists, calcium flux assay in GnRHR-HEK293 cells (AID 1920063); further: nearly all actives have a fitted effect of over 35% in size
Chain of Gonadotropin-releasing hormone receptor (Homo sapiens) (P30968 whole entry, looked up): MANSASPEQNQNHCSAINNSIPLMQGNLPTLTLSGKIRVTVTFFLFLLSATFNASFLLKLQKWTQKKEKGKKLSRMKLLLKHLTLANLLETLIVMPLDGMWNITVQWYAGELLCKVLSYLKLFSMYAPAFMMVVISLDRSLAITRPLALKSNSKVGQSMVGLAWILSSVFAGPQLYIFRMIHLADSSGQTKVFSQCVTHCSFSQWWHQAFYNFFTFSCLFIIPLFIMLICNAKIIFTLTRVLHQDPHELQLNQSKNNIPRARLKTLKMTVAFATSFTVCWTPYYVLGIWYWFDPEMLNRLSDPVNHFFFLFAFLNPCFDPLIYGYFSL
Procedure, shortened: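 HEK293 cells stably expressing human GnRHR were dye-loaded for 1 h at 37 C. Compound was added in agonist mode and fluorescence (Ex/Em 480/540) recorded kinetically for 3 min. Fifteen concentrations, triplicates.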

[4] = target: KiSS-1 receptor (Homo sapiens) (UniProt Q969F8); experiment: Human kisspeptin (KISS1R) small molecule agonists, calcium flux assay in KISS1R-HEK293 cells (AID 1920064; active means well fitted curve in the direction sought with a large enough effect in the repeat runs; an effect the other way counts as inactive or inconclusive)
Chain of KiSS-1 receptor (Homo sapiens) (Q969F8 whole entry, looked up): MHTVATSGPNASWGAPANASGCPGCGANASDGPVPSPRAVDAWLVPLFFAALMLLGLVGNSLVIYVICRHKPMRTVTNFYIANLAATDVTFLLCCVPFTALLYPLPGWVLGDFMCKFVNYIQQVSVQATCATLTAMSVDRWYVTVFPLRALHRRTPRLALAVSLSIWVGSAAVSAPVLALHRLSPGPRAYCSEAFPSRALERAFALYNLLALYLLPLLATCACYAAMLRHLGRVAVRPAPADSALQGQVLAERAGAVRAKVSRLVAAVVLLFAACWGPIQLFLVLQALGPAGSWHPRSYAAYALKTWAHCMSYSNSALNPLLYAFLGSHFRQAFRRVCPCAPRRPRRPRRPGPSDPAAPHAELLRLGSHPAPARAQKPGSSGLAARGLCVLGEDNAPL
Procedure, shortened: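 HEK293 cells stably expressing human KISS1R were loaded with calcium dye for 1 h at 37 C, then given compound; fluorescence (Ex/Em 480/540) was read kinetically for 3 min. Fifteen concentrations, triplicate.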

[5] = G protein-coupled receptor (GPCR) small molecule agonists, calcium flux assay: HEK293 wild type cell line counter screen (AID 1920065)
Procedure, shortened: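 Wild-type HEK293 cells plated 18 h, loaded with calcium dye 1 h at 37 C, then compounds added in agonist mode (ATP as positive control). Kinetic fluorescence Ex/Em 480/540 recorded 3 min at 1 sec intervals; 15 concentrations, triplicate.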

[6] = p53 small molecule agonists, cell-based qHTS assay with human liver microsomes: qHTS cell viability counter screen (AID 1963579); further: nearly all actives have a fitted effect of over 45% in size
Procedure, shortened: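 Metabolically activated exposure: compounds, human liver microsomes and NADPH (0.5 mg/mL final apiece) were added to p53RE-bla cells seeded 5 h earlier, left 16 h at 37 C, and then assessed for viability by CellTiter-Glo luminescence.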

[7] = p53 small molecule agonists, cell-based qHTS assay with rat liver microsomes: qHTS cell viability counter screen (AID 1963580); further: nearly all actives have a fitted effect of over 45% in size
Procedure, shortened: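 Viability is assessed in parallel with the p53 reporter read: HCT-116 p53RE-bla cells receive compounds plus rat microsomes and NADPH (0.5 mg/mL final apiece), incubate 16 h at 37 C, and then CellTiter-Glo luminescence is recorded.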

[8] = p53 small molecule agonists, cell-based qHTS assay: qHTS cell viability counter screen (AID 1963581); further: nearly all actives have a fitted effect of over 45% in size
Procedure, shortened: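 p53RE-bla HCT-116 cells, compounds added 5 h after plating and incubated 16 h at 37 C. Cytotoxicity measured in the same wells as intracellular ATP by CellTiter-Glo luminescence after 30 min at room temperature.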

[9] = target: 5-hydroxytryptamine receptor 2A (Homo sapiens) (UniProt P28223); experiment: 5-hydroxytryptamine receptor 2A (HTR2A) small molecule antagonists, cell-based qHTS assay (AID 1963586); further: nearly all actives have a fitted effect of over 45% in size
Chain of 5-hydroxytryptamine receptor 2A (Homo sapiens) (P28223 whole entry, looked up): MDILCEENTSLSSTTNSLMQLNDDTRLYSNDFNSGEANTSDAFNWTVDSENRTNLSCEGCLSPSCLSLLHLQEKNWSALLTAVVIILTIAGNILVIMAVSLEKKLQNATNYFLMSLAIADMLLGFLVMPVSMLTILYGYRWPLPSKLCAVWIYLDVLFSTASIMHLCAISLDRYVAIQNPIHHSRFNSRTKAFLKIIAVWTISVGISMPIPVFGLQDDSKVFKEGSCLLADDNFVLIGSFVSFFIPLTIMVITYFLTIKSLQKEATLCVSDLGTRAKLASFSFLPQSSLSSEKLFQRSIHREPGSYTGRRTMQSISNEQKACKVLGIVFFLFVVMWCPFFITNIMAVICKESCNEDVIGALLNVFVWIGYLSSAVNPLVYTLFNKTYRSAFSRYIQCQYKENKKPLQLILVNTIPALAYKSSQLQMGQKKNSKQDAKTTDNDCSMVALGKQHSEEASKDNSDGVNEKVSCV
Procedure, shortened: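 Antagonist-mode intracellular calcium assay: DOI (4 nM) added after 5 min compound pre-incubation at room temperature to dye-loaded HTR2A-CHO cells. Fluorescence followed for 3 min, sampled every second.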

[10] = target: 5-hydroxytryptamine receptor 2A (Homo sapiens) (UniProt P28223); experiment: 5-hydroxytryptamine receptor 2A (HTR2A) small molecule agonists, cell-based qHTS assay (AID 1963587); further: nearly all actives have a fitted effect of over 30% in size
Procedure, shortened: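 CHO cells stably expressing human HTR2A, plated 18 h, loaded with calcium dye 1 h at 37 C. Agonist mode: compounds added and intracellular calcium fluorescence recorded kinetically for 2 min at 1 sec intervals.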

[11] = target: Muscarinic acetylcholine receptor M1 (Homo sapiens) (UniProt P11229); experiment: Cholinergic receptor muscarinic 1 (CHRM1) small molecule antagonists, cell-based qHTS assay (AID 1963588); further: nearly all actives have a fitted effect of over 40% in size
Chain of Muscarinic acetylcholine receptor M1 (Homo sapiens) (P11229 whole entry, looked up): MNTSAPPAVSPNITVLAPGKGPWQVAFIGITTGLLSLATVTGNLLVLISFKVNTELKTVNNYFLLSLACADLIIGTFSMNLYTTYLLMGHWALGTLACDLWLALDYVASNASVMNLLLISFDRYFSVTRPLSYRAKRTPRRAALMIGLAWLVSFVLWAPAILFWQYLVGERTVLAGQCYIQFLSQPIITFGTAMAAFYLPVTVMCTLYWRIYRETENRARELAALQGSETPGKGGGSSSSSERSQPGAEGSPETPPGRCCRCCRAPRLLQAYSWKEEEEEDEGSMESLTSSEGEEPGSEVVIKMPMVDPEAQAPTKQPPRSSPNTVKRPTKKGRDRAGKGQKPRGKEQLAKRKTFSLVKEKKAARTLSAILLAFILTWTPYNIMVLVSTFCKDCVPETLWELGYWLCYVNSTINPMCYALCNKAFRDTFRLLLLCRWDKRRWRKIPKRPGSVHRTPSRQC
Procedure, shortened: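 CHRM1-CHO calcium-flux assay, antagonist mode. Cells were seeded 18 h, dye-loaded 1 h at 37 C and given compound for 5 min at RT, then acetylcholine was added at 50nM. FDSS fluorescence was read 3 min; 15 concentrations, three runs.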

[12] = target: Muscarinic acetylcholine receptor M1 (Homo sapiens) (UniProt P11229); experiment: Cholinergic receptor muscarinic 1 (CHRM1) small molecule agonists, cell-based qHTS assay (AID 1963589); further: nearly all actives have a fitted effect of over 35% in size
Procedure, shortened: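 CHO cells stably expressing human CHRM1 were loaded with calcium dye for 1 h at 37 C, then compound was added in agonist mode. Intracellular calcium fluorescence was followed kinetically at 1 s intervals. Fifteen concentrations were tested in three independent runs.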

[13] = target: D(2) dopamine receptor (Homo sapiens) (UniProt P14416); experiment: Dopamine D2 receptor (DRD2) small molecule agonists, cell-based qHTS assay (AID 1963594); further: nearly all actives have a fitted effect of over 35% in size
Chain of D(2) dopamine receptor (Homo sapiens) (P14416 whole entry, looked up): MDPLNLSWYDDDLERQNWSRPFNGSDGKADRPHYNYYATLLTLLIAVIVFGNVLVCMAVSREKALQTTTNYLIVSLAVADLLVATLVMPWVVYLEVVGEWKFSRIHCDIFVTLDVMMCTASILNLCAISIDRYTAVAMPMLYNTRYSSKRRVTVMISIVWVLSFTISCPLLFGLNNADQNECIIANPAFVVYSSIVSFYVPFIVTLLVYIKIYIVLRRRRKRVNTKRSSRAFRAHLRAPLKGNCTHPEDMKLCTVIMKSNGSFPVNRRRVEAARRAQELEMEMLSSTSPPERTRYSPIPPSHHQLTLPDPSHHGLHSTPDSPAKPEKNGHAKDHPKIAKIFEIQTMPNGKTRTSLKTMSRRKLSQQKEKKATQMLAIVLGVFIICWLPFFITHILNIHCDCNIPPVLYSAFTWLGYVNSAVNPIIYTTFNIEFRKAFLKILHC
Procedure, shortened: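 HEK293 cells stably expressing human DRD2, pre-treated with PDE inhibitor Ro20-1724 (0.1 mM final) and compound 10 min at room temperature, then stimulated with NKH477 (200nM […]) for 30 min. cAMP read by HTRF (665/620 nm).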

[14] = cAMP Responsive Elements (CRE) small molecule agonists, cell-based qHTS assay (AID 1963590)
Procedure, shortened: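 CRE-bla HEK 293T cells, 2,000/well in DMEM with 10% dialyzed FBS and 25 mM HEPES, pre-incubated 18 h at 37 C, then exposed to compound 3 h at 37 C. Beta-lactamase reporter read with LiveBLAzer B/G FRET substrate after 2 h at room temperature.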

[15] = cAMP Responsive Elements (CRE) small molecule antagonists, cell-based qHTS assay (AID 1963591; active means well fitted inhibition curve with a large enough effect in the signal ratio in the repeat runs, not every such curve was filed as active; the % refers to the signal ratio)
Procedure, shortened: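 CRE-bla HEK293T cells plated 18 h, then given compound plus NKH477 at 0.25 uM final for 3 h at 37C. Beta-lactamase reporter read with LiveBLAzer B/G FRET substrate after 2 h at room temperature.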

[16] = target: Beta-2 adrenergic receptor (Homo sapiens) (UniProt P07550); experiment: Adrenergic beta2 receptor (ADRB2) small molecule antagonists, cell-based qHTS assay (AID 1963592); further: nearly all actives have a fitted effect of over 50% in size; further: potency means the concentration at half of the fitted maximal effect; on activity change, negative = inhibition: series mostly up to about 92 µM
Chain of Beta-2 adrenergic receptor (Homo sapiens) (P07550 whole entry, looked up): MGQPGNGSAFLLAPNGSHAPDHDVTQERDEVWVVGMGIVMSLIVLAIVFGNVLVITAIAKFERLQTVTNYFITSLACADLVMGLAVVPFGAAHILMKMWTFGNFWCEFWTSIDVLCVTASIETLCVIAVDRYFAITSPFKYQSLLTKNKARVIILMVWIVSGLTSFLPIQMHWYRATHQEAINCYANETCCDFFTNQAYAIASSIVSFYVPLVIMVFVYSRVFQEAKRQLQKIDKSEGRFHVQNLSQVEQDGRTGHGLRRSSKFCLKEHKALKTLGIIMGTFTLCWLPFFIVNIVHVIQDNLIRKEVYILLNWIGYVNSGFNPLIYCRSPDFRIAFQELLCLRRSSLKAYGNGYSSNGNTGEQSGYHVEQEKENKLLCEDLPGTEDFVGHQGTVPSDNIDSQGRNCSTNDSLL
Procedure, shortened: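 Cells (CHO, stable ADRB2 overexpression) incubated 18-20hr at 37C; compounds added from DMSO; agonist mix (1nM isoproterenol, 100uM IBMX, 25uM Ro-20-1724) added; 0.5hr RT; d2-cAMP and anti-cAMP-cryptate added; 1hr RT; 665/615 nm read.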

[17] = target: D(2) dopamine receptor (Homo sapiens) (UniProt P14416); experiment: Dopamine D2 receptor (DRD2) small molecule antagonists, cell-based qHTS assay (AID 1963595; active means well fitted inhibition curve with a large enough effect in the signal ratio in the repeat runs, with a control signal flat; the % refers to the signal ratio)
Procedure, shortened: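 Antagonist mode in DRD2-HEK293 cells: after compound addition with 0.1 mM Ro20-1724, cells received quinpirole (12 nM) and NKH477 (200 nM) for 30 min at room temperature; HTRF cAMP read after 1 h detection.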

[18] = target: Beta-2 adrenergic receptor (Homo sapiens) (UniProt P07550); experiment: Adrenergic beta2 receptor (ADRB2) small molecule agonists, cell-based qHTS assay (AID 1963593);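 further: CHO cells stably overexpressing human ADRB2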
Procedure, shortened: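 CHO cells stably over-expressing ADRB2 were plated overnight at 37C, then dosed with compounds plus a stimulation mix containing 100uM IBMX and 25uM Ro-20-1724 for 0.5hr at room temperature. cAMP was measured by HTRF competition, 1hr.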
On the % scale 0 is the no-effect control and ±100 the full control effect.

Cc1oc(=O)oc1CN1CCN(c2cc3c(cc2F)c(=O)c(C(=O)O)c2n3C(C)S2)CC1 (stereo unspecified)
inactive: Potency [1] | Potency [2] | Potency [3] | Potency [4] | Potency [5] | Potency [6] | Potency [7] | Potency [8] | Potency [9] | Potency [10] | Potency [11] | Potency [12] | Potency [13]

C1CCCCCCCCCCC1
inactive: activity change, negative = cytotoxicity [1] 0.761% [at 19 µM] | activity, positive = activation [2] -8.94% [at 19 µM] | activity change [3] -0.293% [at 11.8 µM, stronger effect = higher value] | activation [4] 1.26% [at 15.8 µM] | activation [5] -0.978% [at 11.8 µM] | activity change, negative = cytotoxicity [6] -2.12% [at 13.5 µM] | activity change, negative = cytotoxicity [7] 0.482% [at 13.5 µM] | activity change, negative = cytotoxicity [8] 9.85% [at 13.5 µM] | activity, negative = inhibition [9] -15.5% [at 12.7 µM] | activation [10] -0.851% [at 15.9 µM] | activity, negative = inhibition [11] 10.4% [at 12.6 µM] | activation [14] -0.929% [at 19 µM] | activity change, negative = inhibition [15] -1.59% [at 18.9 µM] | activity change, negative = inhibition [16] 0.327% [at 19 µM] | activation [13] -2.66% [at 19 µM] | activity change, negative = inhibition [17] -0.815% [at 18.9 µM]

CC(=O)OCC(=O)[C@@]1(O)[C@H](C)C[C@H]2[C@@H]3CCC4=CC(=O)C=C[C@]4(C)[C@@]3(F)[C@@H](O)C[C@@]21C
inactive: Potency [1] | Potency [2] | Potency [3] | Potency [4] | Potency [5] | Potency [6] | Potency [7] | Potency [8] | Potency [9] | Potency [10] | Potency [11] | Potency [14] | Potency [15] | Potency [16] | Potency [13] | Potency [17]

Cc1cc(C(=C2C=CC(=Nc3ccc(S(=O)(=O)O)cc3S(=O)(=O)O)C=C2)c2ccc(Nc3ccc(S(=O)(=O)O)cc3)cc2)ccc1N
inactive: Potency [1] | Potency [2] | Potency [3] | Potency [4] | Potency [5] | Potency [6] | Potency [7] | Potency [8] | Potency [9] | Potency [10] | Potency [11] | Potency [12] | Potency [15] | Potency [18] | Potency [13] | Potency [17]

COC(=O)C(C)=O
inactive: Potency [1] | Potency [2] | Potency [3] | Potency [4] | Potency [5] | Potency [6] | Potency [7] | Potency [8] | Potency [9] | Potency [10] | Potency [12] | Potency [14] | Potency [15] | Potency [16] | Potency [13] | Potency [17]

C[C@H](NC(CCc1ccccc1)C(=O)O)C(=O)N1CCC[C@H]1C(=O)O (stereo partly specified)
inactive: Potency [1] | Potency [2] | Potency [3] | Potency [4] | Potency [5] | Potency [6] | Potency [7] | Potency [8] | Potency [9] | Potency [10] | Potency [11] | Potency [14] | Potency [15] | Potency [16] | Potency [18] | Potency [17]

C1C2OC2C2C1C1CC2C2OC12 (stereo unspecified)
inactive: Potency [1] | Potency [2] | Potency [3] | Potency [4] | Potency [5] | Potency [6] | Potency [7] | Potency [8] | Potency [9] | Potency [10] | Potency [12] | Potency [14] | Potency [15] | Potency [16] | Potency [13] | Potency [17]

O=C1NC(=O)c2cccc3cccc1c23
inactive: Potency [1] | Potency [2] | Potency [3] | Potency [4] | Potency [5] | Potency [6] | Potency [7] | Potency [8] | Potency [9] | Potency [10] | Potency [11] | Potency [15] | Potency [16] | Potency [18] | Potency [13] | Potency [17]

NCCCN(CCO)CCO
active: Potency [16] 0.217 µM
inactive: Potency [1] | Potency [2] | Potency [3] | Potency [4] | Potency [5] | Potency [6] | Potency [7] | Potency [8] | Potency [9] | Potency [10] | Potency [11] | Potency [14] | Potency [15] | Potency [18] | Potency [17]

Cc1ccccc1N=C(N)N=C(N)N
inactive: Potency [1] | Potency [2] | Potency [3] | Potency [4] | Potency [5] | Potency [6] | Potency [7] | Potency [8] | Potency [9] | Potency [10] | Potency [11] | Potency [14] | Potency [15] | Potency [16] | Potency [13] | Potency [17]

CC[N+](C)(CC)CCOC(=O)C1c2ccccc2Oc2ccccc21
inactive: Potency [1] | Potency [2] | Potency [3] | Potency [4] | Potency [5] | Potency [6] | Potency [7] | Potency [8] | Potency [9] | Potency [10] | Potency [12] | Potency [14] | Potency [15] | Potency [13] | Potency [17]

CCC(C)(CCC(C)C)C(=O)[O-].CCC(C)(CCC(C)C)C(=O)[O-].[Zn+2] (stereo unspecified)
inactive: Potency [1] | Potency [2] | Potency [3] | Potency [4] | Potency [5] | Potency [6] | Potency [7] | Potency [8] | Potency [9] | Potency [10] | Potency [11] | Potency [15] | Potency [16] | Potency [13] | Potency [17]

O=c1oc2cc(O)ccc2c2oc3cc(O)ccc3c12
active: Potency [2] 29.4 µM
inactive: Potency [1] | Potency [3] | Potency [4] | Potency [5] | Potency [6] | Potency [7] | Potency [8] | Potency [9] | Potency [10] | Potency [11] | Potency [12] | Potency [17]

CCOC(=O)[C@@](C)(N)Cc1ccc(O)c(O)c1
inactive: Potency [1] | Potency [2] | Potency [3] | Potency [4] | Potency [5] | Potency [6] | Potency [7] | Potency [8] | Potency [9] | Potency [10] | Potency [11] | Potency [14] | Potency [15] | Potency [16] | Potency [13]

CN(C)[C@@H]1C(=O)C(C(N)=O)=C(O)[C@@]2(O)C(=O)C3=C(O)c4c(O)ccc(Cl)c4[C@@H](O)[C@H]3C[C@@H]12
inactive: Potency [1] | Potency [2] | Potency [3] | Potency [4] | Potency [5] | Potency [6] | Potency [7] | Potency [8] | Potency [9] | Potency [10] | Potency [11] | Potency [12] | Potency [16] | Potency [18] | Potency [13] | Potency [17]
